Source: PubChem BioAssay AID1346428 (National Center for Advancing Translational Sciences (NCATS), 2018)
“And” between values parts separate entries of the source, which are not always exact repeats. Identical values can stand only once. About 1,200 (2.5%) of roughly 48,000 compounds were called active. Another 2% or so got no clear call; they are omitted.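 How the source made its calls: active means activation of at least 60% and not above a set upper limit (about 1 call in 100 departs from these limits); inconclusive means activation of 40% to 60%, or above that upper limit; inactive means activation under 40%.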 The entries come from a sample that favours actives as a whole. A structure can be active in one record and inactive in another.

target: Probable G-protein coupled receptor 32 (Homo sapiens) (UniProt O75388); assay: qHTS for Agonists of Human Resolvin D1 Receptor DRV1; conditions: CHO-K1 GPR32 beta-arrestin PathHunter luminescence, 90 min; at 76.9 µM; stronger effect = higher value; zero percent set by DMSO-only wells; further: 0% is about no effect
Procedure, shortened: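 CHO-K1 cells stably expressing ProLink-tagged GPR32 and Enzyme Activator-tagged beta-arrestin were seeded at 2,500 cells/well overnight, exposed to compounds for 90 min at 37 °C, then read by beta-Gal complementation chemiluminescence after 1 h detection reagent.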

Probable G-protein coupled receptor 32 (Homo sapiens), sequence (O75388 whole entry, looked up): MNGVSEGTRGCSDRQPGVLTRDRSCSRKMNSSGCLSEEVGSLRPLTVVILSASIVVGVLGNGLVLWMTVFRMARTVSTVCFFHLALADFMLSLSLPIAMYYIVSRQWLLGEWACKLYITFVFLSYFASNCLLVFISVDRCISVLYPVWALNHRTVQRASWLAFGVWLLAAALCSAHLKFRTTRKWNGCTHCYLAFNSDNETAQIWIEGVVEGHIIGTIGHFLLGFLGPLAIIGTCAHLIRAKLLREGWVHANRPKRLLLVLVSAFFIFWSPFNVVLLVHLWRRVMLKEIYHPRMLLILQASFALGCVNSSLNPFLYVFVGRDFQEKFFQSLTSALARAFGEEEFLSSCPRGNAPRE

SMILES	activation
Cc1cc2nc(NC(=O)c3ccc(S(=O)(=O)N4CCOCC4)cc3)sc2cc1C	-4.68% (inactive)
Cc1nnc(SCc2cc(=O)c3cc(F)ccc3[nH]2)n1C	-15.5% (inactive)
CCCCN(CCCC)CCC(O)c1cc2c(Cl)cc(Cl)cc2c2cc(C(F)(F)F)ccc12 (stereo unspecified)	98.9% (active)
Brc1cccc(-c2nnn3c2nc(NC2CCCCC2)c2ccccc23)c1	-7% (inactive)
COc1ccc(Cl)cc1N(C)C(=O)c1cc2c(=O)oc3ccc(C)cc3c2s1	29.1% (inactive)
CCNC(=O)CC1C(=O)N(c2ccc(F)cc2)C(=O)N1Cc1ccc(C)cc1 (stereo unspecified)	0.37% (inactive)
Cc1ccccc1C(=O)N(Cc1ccc(N(C)C)cc1)CC1CCCO1 (stereo unspecified)	-21.9% (inactive)
O=C(Nc1nc2c(s1)CCCC2)c1ccccc1F	-7.97% (inactive)
CSc1ccc(CCNC(=O)c2cnn(-c3ccccc3)c2-n2cccc2)cc1	-2.99% (inactive)
COc1ccc(-c2cc(C(=O)NCc3cc(OC)c(OC)c(OC)c3)[nH]n2)cc1	-1.24% (inactive)
O=C(CSc1oc(-c2ccccc2)nc1S(=O)(=O)c1ccc(Br)cc1)NC1CCCCC1	-14.8% (inactive)
COc1cccc(CNC(=O)c2cc(=O)[nH]c3ccc(S(=O)(=O)N4CCCCC4)cc23)c1	-3.54% (inactive)
COc1cc(OC)cc(C(=O)Nc2c(C(=O)Nc3ccc(F)cc3)oc3ccccc23)c1	1.9% (inactive)
CCOc1ccc(CCNC(=O)CSc2cc(=O)n(C)c3ccc(Cl)cc23)cc1OCC	-7.71% (inactive)
CCOc1cccc(C(=O)Nc2nnc(S(=O)(=O)N(C)c3ccc(C)cc3)s2)c1	63.1% (active)
CCCC(C(=O)OCCN(CC)CC)(c1ccccc1)c1ccccc1	60.2% (active) and -17.3% (inactive)
Cn1c(=O)n(C)c2cc(NS(=O)(=O)c3ccc(F)cc3)ccc21	7.69% (inactive)
CCn1cc(CCC(=O)NCc2ccc(F)cc2)c2ccccc21	-18.2% (inactive)
Cc1oc2ccc(O)c(CN3CCOCC3)c2c1C(=O)Nc1cccc(Cl)c1C	18.4% (inactive)

SMILES	activation
COc1ccc(N2C(=O)NC(NS(=O)(=O)c3ccc(Cl)cc3)(C(F)(F)F)C2=O)cc1 (stereo unspecified)	-2.22% (inactive)
COCCNC(=O)c1ccc2c(c1)N(Cc1cccc(Cl)c1)C(=O)c1ccccc1S2(=O)=O	-32.3% (inactive)
COc1ccc(-c2nc(CCNC(=O)c3ccc(Br)o3)cs2)cc1	6.04% (inactive)
OCc1cnc(SCc2ccc(F)cc2)n1Cc1ccc(F)cc1	109% (active)
Cc1ccc(O)c(NC(=O)CCS(=O)(=O)c2nc(-c3ccc4c(c3)OCO4)cc(C(F)(F)F)n2)c1	-25.7% (inactive)
Cc1cc(N2CCN(c3cccc(C(F)(F)F)c3)CC2)n2nc(-c3ccccc3)nc2n1	-14.2% (inactive)
CCOCCCNC(=O)c1cn(CC)c2ccc(S(=O)(=O)N3CCc4ccccc4C3)cc2c1=O	3.07% (inactive)
Cc1ccc2cccc(NC(=O)C(C)Oc3ccc(C)c(C)c3)c2n1 (stereo unspecified)	-2.89% (inactive)
Cc1ccc(Cl)cc1N(C)C(=O)C1CCCN(c2ncnc3onc(-c4ccc(F)cc4)c23)C1 (stereo unspecified)	-22% (inactive)
CN(Cc1ccccc1)C(=O)c1cn(C)c2ccc(S(=O)(=O)N3CCCCC3)cc2c1=O	13.1% (inactive)
COc1ccc(NC(=O)Cn2c(=O)n(Cc3ccc(C(=O)NCc4ccccc4Cl)cc3)c(=O)c3ccccc32)cc1	-4.2% (inactive)
CC(C)C(=O)Nc1nc2c(s1)CC(C(C)(C)C)CC2 (stereo unspecified)	63.2% (active)
CCc1nc2c(cnn2-c2ccc(C)cc2)c(=O)n1-c1ccc(C)cc1	-4.43% (inactive)
COC(=O)c1ccc(Cn2c(SCC(=O)N(C)c3ccccc3)nc3ccccc32)cc1	-14.8% (inactive)
Cc1nc2ccc(S(=O)(=O)NC(C(=O)NCc3ccccc3Cl)C(C)C)cc2s1 (stereo unspecified)	7.27% (inactive)
Cc1cccc(OCCCC(=O)Nc2sc3c(c2C(N)=O)CCC(C)C3)c1 (stereo unspecified)	70.3% (active)
O=C(NCCc1csc(-c2ccc(C(F)(F)F)cc2)n1)C(=O)Nc1ccc(F)c(Cl)c1	-7.23% (inactive)
COC(=O)c1c(NC(=O)CCCOc2ccccc2)sc2c1CCC(C)C2 (stereo unspecified)	7.01% (inactive)
COc1ccc(NC(=O)CSc2nc3ccccc3[nH]2)cc1	-10% (inactive)

SMILES	activation
COc1ccccc1N1CCN(CCCNC(=O)c2cnn(-c3ccccc3Cl)c2C2CCN(C(=O)OC(C)(C)C)CC2)CC1	-18.9% (inactive)
CCOc1ccc(NC(=O)c2c(NC(=O)Cc3ccccc3)sc3c2CCC(C)C3)cc1 (stereo unspecified)	-11.2% (inactive)
Cc1ccc(C(=O)Nc2ccc(OCc3cc(=O)n4c(C)csc4n3)cc2)cc1	3.91% (inactive)
COc1ccc(-n2ccnc(NCCc3ccc(Cl)cc3)c2=O)cc1OC	105% (active)
CCN(CCCNC(=O)Cn1ncc2c3ccccc3n(C)c2c1=O)Cc1ccccc1	-3.31% (inactive)
CN1CCC[C@@H]1CCO[C@](C)(c1ccccc1)c1ccc(Cl)cc1	68.2% (active)
COc1cccc(-c2cc(C(=O)Nc3ccc(C)cc3)[nH]n2)c1	64.6% (active)
CC(=O)Nc1ccc(NC(=O)C2CCCN(S(=O)(=O)c3ccc4c(c3)CCCC(=O)N4)C2)cc1 (stereo unspecified)	16.8% (inactive)
CC(C)(C)c1ccc(S(=O)(=O)N2CCN(C(=O)c3cc(-c4ccc(Br)cc4)n[nH]3)CC2)cc1	-6.87% (inactive)
Cc1cc(C)cc(OCC(=O)Nc2nc(-c3ccc(F)cc3)ns2)c1	4.54% (inactive)
CCC(Sc1nnc(-c2ccc(OC)cc2)c(-c2ccc(OC)cc2)n1)C(=O)NC1CCCCC1 (stereo unspecified)	-11.5% (inactive)
COc1cccc(N=C2SC(C(=O)Nc3cccc(Cl)c3)CC(=O)N2C)c1 (stereo unspecified)	68.2% (active)
O=C1N(Cc2ccccc2)c2ccc(Cl)cc2C1(O)c1c[nH]c2ccccc12 (stereo unspecified)	116% (active)
CCCCNC(=O)c1cc(-c2ccc(Cl)c(Cl)c2)on1	8.61% (inactive)
COc1ccc(OC)c(NC(=O)C2CCCN(S(=O)(=O)c3ccc4c(c3)CCCC(=O)N4)C2)c1 (stereo unspecified)	-4.17% (inactive)
CCn1cc(C(=O)NCc2ccccc2)c(=O)c2cc(S(=O)(=O)N3CCCCC3)ccc21	0.542% (inactive)
COc1cccc(C(=O)NC2(C(F)(F)F)C(=O)Nc3c2c(=O)[nH]c(=O)n3-c2ccc(C)cc2)c1 (stereo unspecified)	-5.74% (inactive)
O=C(NC1CC(=O)N(c2ccc(F)cc2)C1)C1CCCCC1 (stereo unspecified)	-2.56% (inactive)
